# High-throughput results (PubChem)
# hgDAF12 agonist – hgDAF-12 agonism, primary luciferase screen; HEK293 GAL4-hgDAF12 UAS-luciferase reporter, agonist luminescence; normalized to butyrate control; activation, % at 6.8 µM; hit rate 1.8% among 370,000;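 active = activation above a cutoff set at the mean of all screened compounds plus 3 SD, cut at about 10% in these data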;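 note: 0% = DMSO wells and 100% = sodium butyrate wells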
# SMARCA2 activ – activators of SMARCA2 function; MG213 cells, MMTV-luciferase reporter, dexamethasone, overnight; activation, % at 9.1 µM; hit rate 1% among 370,000; AID 652017; in the data active = activation above about 7.8%;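 note: 0% = vehicle wells and 100% = reference activator wells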
# hcDAF-12 act – activators of H. contortus DAF-12 nuclear receptor; HEK293 hcDAF-12 lit1-tk-luc reporter, luminescence; 0% DMSO, 100% Δ7-dafachronic acid; activation, % at 6.8 µM; hit rate 1.4% among 370,000; AID 652067;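 active = activation above the mean of all tested compounds plus 3 SD, cut at about 5.5% in these data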;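 note: 100% = response to 3 µM Δ7-dafachronic acid high control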
# ssDAF-12 act – S. stercoralis DAF-12 activation, primary screen | HEK293 ssDAF-12/GRIP1 lit1-tk-luc reporter, luminescence; % of 3 µM dafachronic acid response | activation, % at 6.8 µM | hit rate 1% among 370,000;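 active = activation above the mean over all tested compounds plus 3 SD, cut at about 0.9% in these data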;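 note: 0% = DMSO-only wells and 100% = 3 µM delta7-dafachronic acid wells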
# DAX1 inh-1 – inhibitors of human orphan nuclear receptor DAX1 (NR0B1); hit rate 0.99% among 340,000; HEK293 Gal4-DAX1 luciferase reporter, luminescence; AID 504766; inhibition, % at 6.75 µM;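 active = inhibition above the mean over all tested compounds plus 3 SD, cut at about 4.2% in these data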;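 note: 0% = DAX1-transfected cells with DMSO and 100% = empty-vector control cells with DMSO; inhibition shows as a rise in luminescence from relieved DAX1 repression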
# DAX1 inh-2 – blocks DAX1 repression of SF-1 activated StAR promoter | AID 652010 | hit rate 1.1% among 370,000 | HEK293T StAR-luciferase reporter, SF-1/DAX-1 repression relief | inhibition, % at 6.8 µM;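 active = inhibition above the mean over all tested compounds plus 3 SD, cut at about 3.6% in these data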;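 note: 0% = DAX-1 cells with DMSO and 100% = cells lacking DAX-1 with DMSO; higher inhibition means more luminescence from relief of DAX-1 repression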
# hgDAF12 conf – confirmation of H. glycines DAF-12 agonists; shares compounds with hgDAF12 agonist; HEK293 GAL4-hgDAF12 luciferase reporter, agonist mode; percent of butyrate response; activation, % at 6.8 µM; hit rate 80% among 3,300; AID 743050;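 active = mean activation over triplicate wells above the hit cutoff derived from the earlier primary screen, cut at about 11% in these data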;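 note: 0% = DMSO low control and 100% = 2 mM sodium butyrate high control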
# LXR ag 2 – LXR-beta agonism as DAF-12 counter-screen. HEK293 Gal4-LXR luciferase reporter, 24 h. shares compounds with hgDAF12 agonist. activation, % at 6.8 µM. 3,300 tested, under 10 active. AID 743051;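 active = mean activation of the triplicate above a set limit carried over from the primary screen, none filed active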
# Target sequence (P55055 whole entry, looked up, the tested form may be a part): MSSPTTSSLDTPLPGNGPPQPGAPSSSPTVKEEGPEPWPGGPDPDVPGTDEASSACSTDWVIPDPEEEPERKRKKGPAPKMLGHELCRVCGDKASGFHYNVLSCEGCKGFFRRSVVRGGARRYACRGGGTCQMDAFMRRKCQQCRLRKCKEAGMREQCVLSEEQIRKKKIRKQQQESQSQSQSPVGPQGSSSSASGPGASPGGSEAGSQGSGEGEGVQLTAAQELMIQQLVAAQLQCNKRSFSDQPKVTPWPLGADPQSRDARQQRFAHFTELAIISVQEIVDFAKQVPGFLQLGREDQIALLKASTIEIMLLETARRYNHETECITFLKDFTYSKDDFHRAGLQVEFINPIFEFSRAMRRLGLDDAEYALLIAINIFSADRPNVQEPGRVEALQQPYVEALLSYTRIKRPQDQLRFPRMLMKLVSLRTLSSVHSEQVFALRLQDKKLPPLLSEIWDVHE
# The depositor's hits bear a star; . = no result given. Only some compounds are listed: those with a hit (about 4.8% of all), similar ones and a draw of the others.
SMILES,hgDAF12 agonist,SMARCA2 activ,hcDAF-12 act,ssDAF-12 act,DAX1 inh-1,DAX1 inh-2,hgDAF12 conf,LXR ag 2
CCn1cc(Br)c(C(=O)N(C)Cc2ccccc2)n1,-2,-2,-1,-1,0,0,.,.
Cc1ccc(C(=O)N/N=C\c2ccccn2)cn1,1,1,0,-2,2,0,.,.
COC(=O)CSc1nc2cc3c(cc2cc1C)OCCO3,1,-1,-1,-1,-1,0,.,.
O=Cc1c(OCc2ccccc2)ccc2ccccc12,14*,4,2,0.9*,0,2,9,0
Cn1cnc([N+](=O)[O-])c1S(=O)(=O)Nc1ccccc1,3,3,0,-1,0,-1,.,.
O=c1[nH]c2ccccc2nc1-c1ccccc1,16*,-1,0,0,0,1,7,0
O=c1c2c3c(sc2n2c(=S)[nH]nc2n1-c1ccccc1)CCC3,0,-5,-1,-2,.,-1,.,.
O=C(Nc1ccc(Cl)cc1Cl)C1=Cc2ccccc2OC1,14*,5,5,0,3,3,18*,1
O=C(c1cc([N+](=O)[O-])ccc1Cl)N1CCN(Cc2ccccc2)CC1,1,-3,-2,-1,-1,-1,.,.
C/C(=N/N=C1/NC(=O)CC(C(=O)Nc2ccccc2)S1)c1cccs1 (stereo not given),13*,0,0,-1,-1,0,0,0
Cc1ccc(OCC(=O)Nc2ccccc2F)cc1C,16*,2,3,1,2,4,13*,1
COc1cc(/C=C/C(=O)NC(=O)c2ccccc2O)ccc1OC(C)=O,15*,5,5,0,3,2,6,0
CCOC(=O)c1sc(NC(=O)c2ccccc2)cc1C,17*,4,3,0,1,1,13*,1
C/C(=N/NC(=O)c1ccccn1)c1ccncc1,14*,5,5,1,2,2,9,0
COc1ccc(NC(=O)Nc2ncccc2C)cc1,9,1,0,0,1,0,.,.
C/C(=C\C(=O)c1sccc1Cl)N(C)C,15*,6,3,0,1,3,3,0
CC(C)(C)c1ccc(C(=O)Nc2cccc([N+](=O)[O-])c2)cc1,14*,6,3,0,2,3,14*,0
CCOC(=O)Cn1c(=O)c2c(nc(Br)n2CC(=O)OCC)n(C)c1=O,-2,1,-1,-1,-1,0,.,.
O=c1c2c3c(sc2nc2n1CCCCC2)CCC3,3,1,1,-1,0,0,.,.
CCCCCCCCN1CCS(=O)(=O)N(Cc2ccc(C)cc2)C(C(=O)OC)C1 (stereo not given),0,-2,-1,-1,.,0,.,.
